In publication PMC4336329 (PLoS ONE, 2015):
In all, about 310,000 compounds went through this assay and about 14,000 (4.5%) showed an effect of 50% or more. Effects have a minus sign here. The full list was thinned out, with strong results kept by preference.

Biological target: human ether-à-go-go-related gene (hERG) potassium channel (human, UniProt Q12809)
Assay: primary screen, population patch clamp on CHO cells stably expressing hERG; higher = less effect of the substance
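Further: peak tail current of the secondary pulse compared with the same well before compound.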

Chain of human ether-à-go-go-related gene (hERG) potassium channel (Q12809 whole entry, looked up): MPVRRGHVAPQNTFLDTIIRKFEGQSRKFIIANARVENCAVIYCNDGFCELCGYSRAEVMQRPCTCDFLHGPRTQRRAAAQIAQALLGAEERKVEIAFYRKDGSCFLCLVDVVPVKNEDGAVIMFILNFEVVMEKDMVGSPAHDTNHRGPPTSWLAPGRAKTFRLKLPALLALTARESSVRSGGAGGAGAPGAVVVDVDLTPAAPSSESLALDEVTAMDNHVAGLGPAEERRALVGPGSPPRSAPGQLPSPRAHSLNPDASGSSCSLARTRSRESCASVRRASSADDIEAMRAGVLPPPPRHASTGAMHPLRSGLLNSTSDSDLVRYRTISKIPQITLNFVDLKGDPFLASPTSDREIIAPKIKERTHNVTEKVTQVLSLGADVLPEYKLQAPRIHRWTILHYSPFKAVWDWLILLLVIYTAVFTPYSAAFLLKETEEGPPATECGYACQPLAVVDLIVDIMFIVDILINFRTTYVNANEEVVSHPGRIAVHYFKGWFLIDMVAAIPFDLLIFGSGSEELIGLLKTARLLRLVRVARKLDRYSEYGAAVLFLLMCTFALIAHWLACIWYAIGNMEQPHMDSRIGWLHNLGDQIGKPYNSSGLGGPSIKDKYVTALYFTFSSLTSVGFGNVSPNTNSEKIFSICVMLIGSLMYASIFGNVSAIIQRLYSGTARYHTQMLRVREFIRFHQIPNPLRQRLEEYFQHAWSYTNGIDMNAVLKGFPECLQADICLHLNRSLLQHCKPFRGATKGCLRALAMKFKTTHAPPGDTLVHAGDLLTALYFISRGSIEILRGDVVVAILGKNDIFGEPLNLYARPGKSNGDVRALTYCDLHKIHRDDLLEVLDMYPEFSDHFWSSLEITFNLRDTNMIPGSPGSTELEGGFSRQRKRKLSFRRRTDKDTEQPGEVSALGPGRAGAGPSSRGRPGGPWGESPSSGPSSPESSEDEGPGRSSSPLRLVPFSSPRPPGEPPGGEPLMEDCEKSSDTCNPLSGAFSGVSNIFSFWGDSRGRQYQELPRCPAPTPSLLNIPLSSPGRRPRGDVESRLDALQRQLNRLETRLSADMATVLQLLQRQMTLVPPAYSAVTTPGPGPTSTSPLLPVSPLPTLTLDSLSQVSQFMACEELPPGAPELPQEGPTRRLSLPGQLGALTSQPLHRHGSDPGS

Structure (SMILES)	hERG current change (%, negative = inhibition) at 10uM [%]
CCOC(=O)c1cnc2c(Cl)cc(Cl)cc2c1NCCCN1CCOCC1	-4.47
Cc1[nH]c2ccccc2c1C(=O)/C=C/c1ccccc1	8.96
CN(CC(=O)Nc1ccccc1Cl)C(=O)COC(=O)Cc1ccc(F)cc1	1.33
N#Cc1ccc(Oc2ccc(NC(=O)C3CC=CCC3C(=O)O)cc2)cc1 (stereo not drawn)	12.9
O=C(N/C(=C\c1ccc(Cl)cc1)C(=O)N1CCOCC1)c1ccc([N+](=O)[O-])cc1	-83
Cc1ccc2sc(NNC(=O)c3cc(-c4cccs4)nc4ccccc34)nc2c1C	16.3
OC(COc1ccccc1)CN(Cc1ccccc1)CC(O)COc1ccccc1 (stereo not drawn)	-9.08
COc1ccc(Cc2nnc(SCC(=O)Nc3ccc(N4CCOCC4)cc3)n2C)cc1	8.93
O=C(Nc1ccc2c(c1)OCO2)c1cccc2c1C(=O)N(Cc1cccnc1)C2	-47
COc1ccc2cc(C(=O)NCc3ccccc3CN3CCCC3)ccc2c1	-68.2
CCN(CC)S(=O)(=O)c1ccc2c(c1)nc(SCC(=O)N(C)C1CCS(=O)(=O)C1)n2CC (stereo not drawn)	6.94
O=C(c1ccc(S(=O)(=O)c2ccccc2Cl)c([N+](=O)[O-])c1)N1CCN(Cc2ccccc2)CC1	-25.3
C/C(=C\C(=S)Nc1ccccc1)Nc1ccccc1	22.4
COc1ccc(-n2nc3c(c2NC(=O)c2cc(Br)ccc2Cl)CS(=O)C3)cc1 (stereo not drawn)	-43.4
O=C(NCC(c1ccco1)N1CCc2ccccc2C1)c1ccc(Br)cc1 (stereo not drawn)	-12.6
N#CCC(=O)N/N=C\c1ccc(OC/C=C/c2ccccc2)cc1	14.4
Cc1ccc(C(=O)c2ccccc2C(=O)OCC(=O)NCCc2ccccc2)cc1	-52.5
CCN1CCN(C(=O)C2CCCN(c3ncnc4c3nc3n4CCCCC3)C2)CC1 (stereo not drawn)	11.6
Cc1c(C(=O)N(C)C)sc2nc(-c3ccccn3)[nH]c(=O)c12	-2.71
O=C(O)C(=O)O.O=C(c1ccccc1)c1ccc(OCC(O)CNCc2ccc(F)cc2)cc1 (stereo not drawn)	-68.2
COc1ccc(NC(=O)CSc2ccc3nnc(-c4cccnc4)n3n2)cc1	-50.4
COc1ccc(OCC(O)CNc2ccc(Br)cc2)cc1 (stereo not drawn)	9.56
CCc1cc(=O)oc2cc(OCC(=O)NCCCn3ccnc3)c(Cl)cc12	-28.5
COc1ccc(NC(=O)Cn2nnc(C(=O)NCc3ccc4c(c3)OCO4)c2N)cc1	18.4
CCOC(=O)N1CCN(C(=O)/C=C/c2ccc(OC)cc2)CC1	-17.8
COc1ccc(/C=C/C2=NC(=C\N(C)C)/C(=O)O2)cc1	-37.6
Cc1ccc(OCCNC(=O)/C=C/c2ccccc2)cc1C	-8.32
